From PubChem BioAssay (NCATS)
“And” between values parts separate entries of the source, which are not always exact repeats. Identical values can stand only once. Records with an inconclusive call do not appear. The source made the active and inactive calls. Calls come from the whole dose curve; as a rule, active = well fitted inhibition curve with a large enough effect; inconclusive = small, poorly fitted or top-dose-only effect; inactive = flat fitted curve, though single readings scatter.

What was measured:
[1] = test system: CRL-7250; test: Cytotoxic Profiling of Annotated Libraries Using Quantitative High-Throughput Screening (AID 1296008); conditions: Five cell lines viability, CellTiter-Glo ATP luminescence, 48-72 h; max response: hits give low values; for max response: % is set by controls: 0 for no effect and ±100 for the full control effect
In short: (§1)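 Cells exposed to compounds for 48 or 72 hr at 37 degrees Celsius. Viability read as ATP-coupled luminescence with CellTiter-Glo after 10 min at room temperature.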

[2] = test system: HaCat; test: as above; conditions: Five cell lines viability, CellTiter-Glo ATP luminescence, 48-72 h; max response: hits give low values
In short: as §1

[3] = test system: NIH3T3; test: as above; conditions: Five cell lines viability, CellTiter-Glo ATP luminescence, 48-72 h; max response: hits give low values
In short: as §1

[4] = test system: MCC-13; test: qHTS assay to identify novel small-molecules to repurpose for Merkel cell carcinoma treatment (AID 1296009); conditions: MCC and control cell lines, CellTiter-Glo viability, 72 h; series mostly up to 46 µM
In short: (§2)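 Cells were treated for 72 hr at 37 degree celsius with compounds in 8- or 11-point dose response. Viability was read by CellTiter-Glo luminescence, normalized to no-cell (cytotoxicity) and DMSO controls.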

[5] = test system: MCC-26; test: as above; conditions: MCC and control cell lines, CellTiter-Glo viability, 72 h; series mostly up to 46 µM
In short: as §2

[6] = test system: MKL-1; test: as above; conditions: MCC and control cell lines, CellTiter-Glo viability, 72 h; series mostly up to 46 µM
In short: as §2

[7] = test system: MKL-2; test: as above; conditions: MCC and control cell lines, CellTiter-Glo viability, 72 h; series mostly up to 46 µM
In short: as §2

[8] = test system: UISO; test: as above; conditions: MCC and control cell lines, CellTiter-Glo viability, 72 h; series mostly up to 46 µM
In short: as §2

[9] = test system: CRL-7250; test: as above; conditions: MCC and control cell lines, CellTiter-Glo viability, 72 h; at 44.8 µM (top of the series) unless noted
In short: as §2

[10] = test system: HEK293T; test: as above; conditions: MCC and control cell lines, CellTiter-Glo viability, 72 h; at 44.8 µM (top of the series) unless noted
In short: as §2

[11] = test system: NIH3T3; test: as above; conditions: MCC and control cell lines, CellTiter-Glo viability, 72 h; at 44.8 µM (top of the series) unless noted
In short: as §2

[12] = test system: HEK293; test: Cytotoxic Profiling of Annotated Libraries Using Quantitative High-Throughput Screening (AID 1296008); conditions: Five cell lines viability, CellTiter-Glo ATP luminescence, 48-72 h; max response: hits give low values; for max response: % is set by controls: 0 for no effect and ±100 for the full control effect
In short: as §1

[13] = test system: KB-3-1; test: as above; conditions: Five cell lines viability, CellTiter-Glo ATP luminescence, 48-72 h; max response: hits give low values
In short: as §1

[14] = test system: HACAT; test: qHTS assay to identify novel small-molecules to repurpose for Merkel cell carcinoma treatment (AID 1296009); conditions: MCC and control cell lines, CellTiter-Glo viability, 72 h; at 44.8 µM (top of the series) unless noted
In short: as §2

[15] = test system: PC49; test: qHTS profiling for inhibitors of Plasmodium falciparum proliferation (AID 504749); conditions: P. falciparum in erythrocytes, SYBR Green DNA, 72 h; series mostly up to 28.7 µM
In short: (§3)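 P. falciparum-infected erythrocytes (0.3% parasitemia, 2.5% hematocrit) incubated with compound 72 h at 37 C, 5% CO2. Parasite DNA detected by SYBR Green after lysis, overnight at room temperature; normalised to 0.29 uM artemisinin and DMSO.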

[16] = test system: SC27B; test: as above; conditions: P. falciparum in erythrocytes, SYBR Green DNA, 72 h; series mostly up to 28.7 µM
In short: as §3

[17] = test system: TAB109; test: as above; conditions: P. falciparum in erythrocytes, SYBR Green DNA, 72 h; series mostly up to 28.7 µM
In short: as §3

[18] = test system: TAB113; test: as above; conditions: P. falciparum in erythrocytes, SYBR Green DNA, 72 h; series mostly up to 28.7 µM
In short: as §3

[19] = test system: TAB165; test: as above; conditions: P. falciparum in erythrocytes, SYBR Green DNA, 72 h; series mostly up to 28.7 µM
In short: as §3

[20] = test system: W2; test: as above; conditions: P. falciparum in erythrocytes, SYBR Green DNA, 72 h; series mostly up to 28.7 µM
In short: as §3
Note: nearly all actives have a fitted effect of over 60% in size.
Potency is the fitted concentration of half-maximal effect.

O=[N+]([O-])c1ncc[nH]1
inactive: max response [1] -4.09% | max response [2] -7.46% | max response [3] -0.757% | Potency [4] | Potency [5] | Potency [6] | Potency [7] | Potency [8]

CC1=C(C(=O)O)N2C(=O)[C@@H](N)[C@H]2SC1
inactive: outcome [1] | max response [2] 3.51% | outcome [3] | outcome [9] inactive [at 17.4 µM] | outcome [10] inactive [at 17.4 µM] | Potency [4] | Potency [5] | Potency [6] | Potency [7] | outcome [11] inactive [at 17.4 µM] | Potency [8]

O=C(O)CNC(=O)c1c(O)c2ccccc2n(Cc2ccccc2)c1=O
inactive: max response [12] 1.22% | outcome [12] | outcome [2] | max response [13] 5.38% and 7.42% | max response [3] -11% and 0.668% | outcome [14] | outcome [10] | Potency [4] | Potency [5] | Potency [6] | Potency [7] | Potency [8]

CO/C=C(/C(=O)OC)c1ccccc1Oc1cc(Oc2ccccc2C#N)ncn1
active: Potency [1] 19.3 µM | Potency [3] 6.86 µM | Potency [7] 13.7 µM
inactive: Potency [5]

CC(=Cc1csc(C)n1)[C@@H]1C[C@H]2O[C@@H]2CCC[C@H](C)[C@@H](O)[C@@H](C)C(=O)C(C)(C)[C@@H](O)CC(=O)O1
active: Potency [13] 0.0004 µM
inactive: max response [12] -79% | max response [2] -20.3% | max response [3] -77% | Potency [6] | Potency [7] | Potency [8]

CC(=O)[O][Hg][c]1ccccc1
active: Potency [15] 2 µM | Potency [16] 4.47 µM | Potency [17] 4.47 µM | Potency [18] 7.08 µM | Potency [19] 4.47 µM | Potency [20] 4.78 µM | Potency [1] 4.22 µM | Potency [13] 1.64 µM | Potency [4] 1.06 µM | Potency [5] 2.66 µM | Potency [7] 0.106 µM | Potency [8] 0.841 µM

O=C(Nc1ccccc1-c1ccc(Cl)cc1)c1cccnc1Cl
inactive: max response [1] -3.67% | max response [13] -17.8% | outcome [3] | Potency [4] | Potency [5] | Potency [6] | Potency [7] | outcome [11] inactive [at 92 µM] | Potency [8]

Nc1ccc(Sc2ccc(N)cc2)cc1
inactive: max response [1] -36.8% | max response [13] -8.88% | max response [3] -12.3% | Potency [4] | Potency [5] | Potency [6] | Potency [7] | Potency [8]

CCCN1CCO[C@@H]2c3cc(O)ccc3OC[C@@H]21
inactive: max response [1] -5.49% | outcome [13] | Potency [4] | Potency [5] | Potency [6] | Potency [8]

Cc1[nH]nc2ccc(-c3cncc(OC[C@@H](N)Cc4c[nH]c5ccccc45)c3)cc12
active: Potency [1] 935 nM and 2.06 µM | Potency [2] 1.18 µM | Potency [13] 0.146 µM | Potency [3] 1.66 µM and 1.64 µM | Potency [4] 2.35 µM | Potency [7] 3.72 µM | Potency [8] 0.235 µM

CC1(C)CC/C(=C/c2ccc(Cl)cc2)C1(O)Cn1cncn1 (configuration not stated)
inactive: max response [1] -5.73% | max response [13] -19.8% | max response [3] -11.7% | Potency [4] | Potency [5] | Potency [6] | Potency [7] | Potency [8]

Nc1ccc(Cl)cc1N
inactive: max response [1] -5.38% | max response [2] -38.9% | max response [13] -2.75% | Potency [4] | Potency [5] | Potency [8]

CC(=O)O[C@@]12CO[C@H]1C[C@H](O)[C@@]1(C)C(=O)[C@H](O)C3=C(C)[C@@H](O)C[C@@](O)([C@@H](OC(=O)c4ccccc4)[C@@H]21)C3(C)C
inactive: Potency [7]
active: Potency [12] 2.96 µM | Potency [13] 3.32 µM | Potency [3] 14.8 µM | Potency [8] 4.18 µM

C[C@]12CC[C@@H]3[C@@H](CCC4=CC(=O)CC[C@@H]43)[C@@H]1CC[C@@H]2OC(=O)CCc1ccccc1
inactive: max response [1] 1.37% | max response [2] -22.8% | max response [3] -6.38% | outcome [10] | Potency [4] | Potency [5] | Potency [6] | Potency [7] | Potency [8]
